Laboratory results as given in PubChem BioAssay (Tox21).
Records with an inconclusive call do not appear. Activity calls are given as the source filed them. Unless noted, calls come from the whole dose curve; as a rule, active = well fitted curve in the direction sought with a large enough effect in the repeat runs; inconclusive = weak or mixed curves; inactive = no such curve, though single readings can be large; an effect the other way counts as inactive or inconclusive.

Key:
[1] = qHTS assay to identify small molecule antagonists of the peroxisome proliferator-activated receptor delta (PPARd) signaling pathway - cell viability counter screen (AID 743213); note: % is set by controls: 0 for no effect and ±100 for the full control effect; nearly all actives have a fitted effect of over 50% in size
In short: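 Agonist-stimulated (L165041, 300 nM final) HEK293H PPARd UAS-bla cells are exposed to compounds for 17 h at 37 C, and ATP-based luminescence (CellTiter-Glo) from the same wells reports cytotoxicity.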

[2] = qHTS assay to identify small molecule agonists of the farnesoid-X-receptor (FXR) signaling pathway - cell viability counter screen (AID 743218); note: % is set by controls: 0 for no effect and ±100 for the full control effect; nearly all actives have a fitted effect of over 45% in size
In short: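 Quantitative HTS counter screen measuring ATP-based viability via CellTiter-Glo luminescence in HEK 293T cells carrying a UAS-driven beta-lactamase reporter, after 16 h compound exposure at 37 C.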

[3] = qHTS assay to identify small molecule antagonists of the farnesoid-X-receptor (FXR) signaling pathway - cell viability counter screen (AID 743221; active = well fitted cell-killing curve with a large enough effect in the repeat runs, not every such curve was filed as active; note: % is set by controls: 0 for no effect and ±100 for the full control effect; nearly all actives have a fitted effect of over 50% in size)
In short: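 HEK 293T FXR-bla cells, 5 h pre-incubation; compound + CDCA 50 uM final, 16 h, 37 C; beta-lactamase FRET read first, then CellTiter-Glo luminescence, 30 min RT.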

[4] = qHTS assay to identify small molecule antagonists of the vitamin D receptor (VDR) signaling pathway - cell viability counter screen (AID 743225); note: % is set by controls: 0 for no effect and ±100 for the full control effect; nearly all actives have a fitted effect of over 50% in size
In short: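 Viability counter screen run in the same wells as the beta-lactamase reporter assay: HEK 293T VDR-UAS-bla cells, 16 h compound exposure at 37C with 3 nM (final) 1-alpha,25-dihydroxyvitamin D3. CellTiter-Glo luminescence, 30 min, room temperature.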

[5] = qHTS assay to identify small molecule agonists of the NFkB signaling pathway (AID 1159509; active = well fitted curve in the direction sought with a large enough effect in the signal ratio in the repeat runs, not every such curve was filed as active; the % refers to the signal ratio; note: series mostly up to about 61 µM; % is set by controls: 0 for no effect and ±100 for the full control effect)
In short: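 Readout: FRET fluorescence, 405 nm excitation, 460/530 nm emission; beta-lactamase expression disrupts FRET. Cells: ME-180 stably carrying NF-kB-driven bla reporter. Compound exposure 5 hr, 37 C, 5% CO2.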

[6] = qHTS assay to identify small molecule agonists of the endoplasmic reticulum stress response signaling pathway (AID 1159516; active = well fitted activation curve with a large enough effect in the signal ratio in the repeat runs, not every such curve was filed as active; the % refers to the signal ratio; note: % is set by controls: 0 for no effect and ±100 for the full control effect)
In short: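 Fluorescence at 460 and 530 nm (405 nm excitation) reports beta-lactamase from an ER stress response element in HeLa cells treated 5 hr at 37 C.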

[7] = qHTS assay to identify small molecule agonists of the endoplasmic reticulum stress response signaling pathway - cell viability counter screen (AID 1159517; calls by dose curve; note: series mostly up to about 61 µM; % is set by controls: 0 for no effect and ±100 for the full control effect; nearly all actives have a fitted effect of over 50% in size)
In short: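 After overnight attachment, ESRE-bla HeLa cells were treated with Tox21 library compounds for 5 hr. CellTiter-Glo luminescence, read 30 min post-addition at room temperature, reported viability.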

[8] = qHTS assay to identify small molecule antagonists of the retinoid-related orphan receptor gamma (ROR-gamma) signaling pathway - cell viability counter screen (AID 1159520)
In short: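 Cytotoxicity was read from cellular ATP (CellTiter-Glo luminescence) after 16 hr at 37 C with 1 uM doxycycline induction. The inducer was added 2 hr after compound transfer to Tet-on ROR gamma CHO cells.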

[9] = biological target: Nuclear receptor ROR-gamma (Homo sapiens) (UniProt P51449); experiment: qHTS assay to identify small molecule antagonists of the retinoid-related orphan receptor gamma (ROR-gamma) signaling pathway (AID 1159521)
In short: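 Luminescence readout (ONE-Glo, 30 min RT) after 16 h doxycycline induction; loss of signal scored as antagonism. CHO cells with TET-inducible RORγ and RORE-LUC reporter; compounds added 2 h before 1 uM final doxycycline.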

[10] = qHTS assay to identify small molecule agonists of the AP-1 signaling pathway - cell viability counter screen (AID 1159525; calls by dose curve; note: nearly all actives have a fitted effect of over 55% in size)
In short: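 Intracellular ATP by Cell Titer Glo luminescence (30 min, RT) in the same ME-180 AP-1-bla wells after the 5 h compound exposure at 37 °C. Normalised to tetra n-octyl ammonium bromide and DMSO controls.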

[11] = qHTS assay to identify small molecule agonists of the AP-1 signaling pathway (AID 1159526; calls by dose curve; note: % is set by controls: 0 for no effect and ±100 for the full control effect)
[12] = biological target: Retinoic acid receptor RXR-alpha (Homo sapiens) (UniProt P19793); experiment: qHTS assay to identify small molecule agonists of the RXR signaling pathway (AID 1159527; calls by dose curve; note: % is set by controls: 0 for no effect and ±100 for the full control effect; nearly all actives have a fitted effect of over 35% in size)
In short: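 Agonist mode; 9-cis retinoic acid positive control. HEK 293T UAS-bla reporter cells, 2% charcoal-stripped FBS, 16 hr compound exposure at 37 C/5% CO2. LiveBLAzer B/G FRET substrate 2 hr RT; ex 405, em 460/530 nm.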

[13] = biological target: Peroxisome proliferator-activated receptor delta (Homo sapiens) (UniProt Q03181); experiment: qHTS assay to identify small molecule agonists of the peroxisome proliferator-activated receptor delta (PPARd) signaling pathway (AID 743212; calls by dose curve;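 note: HEK293H cells with PPARd UAS beta-lactamase reporter GeneBLAzer system; % is set by controls: 0 for no effect and ±100 for the full control effect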)
In short: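 Steps: seed PPARd-bla HEK293H cells; incubate 5 h, 37 C, 5% CO2; add compounds in DMSO; incubate, 37 C; add LiveBLAzer B/G FRET substrate; hold 2 h at room temperature; measure fluorescence.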

[14] = biological target: Peroxisome proliferator-activated receptor delta (Homo sapiens) (UniProt Q03181); experiment: qHTS assay to identify small molecule antagonists of the peroxisome proliferator-activated receptor delta (PPARd) signaling pathway (AID 743215; active = well fitted inhibition curve with a large enough effect in the signal ratio in the repeat runs, not every such curve was filed as active; the % refers to the signal ratio)
In short: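 Here, a reporter line (HEK293H, beta-lactamase under a UAS) measures PPARd signaling. Compounds are tested against agonist L165041 at 300 nM final concentration over 17 h at 37 C, with fluorescence read after substrate.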

[15] = biological target: Bile acid receptor (Homo sapiens) (UniProt Q96RI1); experiment: qHTS assay to identify small molecule antagonists of the farnesoid-X-receptor (FXR) signaling pathway (AID 743217; active = well fitted inhibition curve with a large enough effect in the signal ratio in the repeat runs, not every such curve was filed as active; the % refers to the signal ratio; note: % is set by controls: 0 for no effect and ±100 for the full control effect)
In short: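 Test compounds are pin-transferred onto FXR-bla HEK 293T cells, then chenodeoxycholic acid is added at 50 uM final. After 16 h at 37 °C, LiveBLAzer B/G substrate is applied for 2 h at room temperature and fluorescence read.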

[16] = biological target: Bile acid receptor (Homo sapiens) (UniProt Q96RI1); experiment: qHTS assay to identify small molecule agonists of the farnesoid-X-receptor (FXR) signaling pathway (AID 743220; active = well fitted activation curve with a large enough effect in the signal ratio in the repeat runs, not every such curve was filed as active; the % refers to the signal ratio; note: % is set by controls: 0 for no effect and ±100 for the full control effect)
In short: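 FXR-UAS-bla HEK 293T cells carrying a UAS-driven beta-lactamase reporter were plated for 5 h at 37C/5% CO2, then exposed to DMSO-dissolved Tox21 10K compounds for 16 h at 37C. A LiveBLAzer B/G FRET substrate was loaded for 2 h at room temperature before fluorescence reading.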

[17] = biological target: Vitamin D3 receptor (Homo sapiens) (UniProt P11473); experiment: qHTS assay to identify small molecule agonists of the vitamin D receptor (VDR) signaling pathway (AID 743222; calls by dose curve; note: % is set by controls: 0 for no effect and ±100 for the full control effect)
In short: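 Tox21 cell reporter format: VDR-bla line, 16 h compound exposure in 5% CO2 at 37C, then fluorescence intensity after 2 h with LiveBLAzer B/G FRET substrate.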

[18] = biological target: Vitamin D3 receptor (Homo sapiens) (UniProt P11473); experiment: qHTS assay to identify small molecule antagonists of the vitamin D receptor (VDR) signaling pathway (AID 743223; active = well fitted inhibition curve with a large enough effect in the signal ratio in the repeat runs, not every such curve was filed as active; the % refers to the signal ratio; note: % is set by controls: 0 for no effect and ±100 for the full control effect)
In short: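 Beta-lactamase reporter read-out: FRET substrate fluorescence after 2 h at room temperature, following 16 h exposure of VDR-bla cells to test compound plus 3 nM (final) 1alpha,25-dihydroxyvitamin D3 agonist at 37C.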

[19] = qHTS assay to identify small molecule agonists of the vitamin D receptor (VDR) signaling pathway - cell viability counter screen (AID 743224)
In short: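 CellTiter-Glo viability readout on VDR-bla cells, measured after 16 h of compound treatment at 37C in the same wells.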

[20] = qHTS assay to identify small molecule agonists of the NFkB signaling pathway - cell viability counter screen (AID 1159515; calls by dose curve; note: series mostly up to about 61 µM; % is set by controls: 0 for no effect and ±100 for the full control effect; nearly all actives have a fitted effect of over 55% in size)
In short: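 Tox21 library compounds were tested for cytotoxicity against NFkB-bla ME-180 cells during a 5 hr exposure at 37 C. CellTiter-Glo luminescence served as the viability read-out.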

Sequence of Retinoic acid receptor RXR-alpha (Homo sapiens) (P19793 whole entry, looked up): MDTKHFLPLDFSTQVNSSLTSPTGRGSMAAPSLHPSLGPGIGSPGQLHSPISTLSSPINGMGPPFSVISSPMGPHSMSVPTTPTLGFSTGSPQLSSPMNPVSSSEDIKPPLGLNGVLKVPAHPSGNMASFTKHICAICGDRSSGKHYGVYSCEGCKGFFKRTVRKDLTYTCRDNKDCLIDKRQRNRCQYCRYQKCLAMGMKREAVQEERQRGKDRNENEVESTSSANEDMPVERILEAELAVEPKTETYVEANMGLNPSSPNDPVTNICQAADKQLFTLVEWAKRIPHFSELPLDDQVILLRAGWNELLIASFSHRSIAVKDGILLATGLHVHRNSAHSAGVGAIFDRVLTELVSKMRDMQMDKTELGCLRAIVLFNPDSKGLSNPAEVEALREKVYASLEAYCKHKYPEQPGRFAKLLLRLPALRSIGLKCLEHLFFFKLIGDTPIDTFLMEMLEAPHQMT
Sequence of Bile acid receptor (Homo sapiens) (Q96RI1 whole entry, looked up): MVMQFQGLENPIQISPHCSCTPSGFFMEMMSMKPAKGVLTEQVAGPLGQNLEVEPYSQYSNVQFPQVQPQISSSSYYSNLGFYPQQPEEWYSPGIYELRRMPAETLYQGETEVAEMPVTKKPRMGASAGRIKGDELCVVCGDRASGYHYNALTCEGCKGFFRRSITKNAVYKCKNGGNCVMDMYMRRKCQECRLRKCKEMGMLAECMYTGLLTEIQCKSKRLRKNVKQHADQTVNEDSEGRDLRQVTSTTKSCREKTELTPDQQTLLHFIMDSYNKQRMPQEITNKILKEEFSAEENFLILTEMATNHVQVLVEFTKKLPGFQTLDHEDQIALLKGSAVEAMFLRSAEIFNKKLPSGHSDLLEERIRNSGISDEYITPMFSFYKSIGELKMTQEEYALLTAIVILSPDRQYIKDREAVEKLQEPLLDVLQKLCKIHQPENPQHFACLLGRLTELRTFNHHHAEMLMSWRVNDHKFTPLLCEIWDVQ
Sequence of Peroxisome proliferator-activated receptor delta (Homo sapiens) (Q03181 whole entry, looked up): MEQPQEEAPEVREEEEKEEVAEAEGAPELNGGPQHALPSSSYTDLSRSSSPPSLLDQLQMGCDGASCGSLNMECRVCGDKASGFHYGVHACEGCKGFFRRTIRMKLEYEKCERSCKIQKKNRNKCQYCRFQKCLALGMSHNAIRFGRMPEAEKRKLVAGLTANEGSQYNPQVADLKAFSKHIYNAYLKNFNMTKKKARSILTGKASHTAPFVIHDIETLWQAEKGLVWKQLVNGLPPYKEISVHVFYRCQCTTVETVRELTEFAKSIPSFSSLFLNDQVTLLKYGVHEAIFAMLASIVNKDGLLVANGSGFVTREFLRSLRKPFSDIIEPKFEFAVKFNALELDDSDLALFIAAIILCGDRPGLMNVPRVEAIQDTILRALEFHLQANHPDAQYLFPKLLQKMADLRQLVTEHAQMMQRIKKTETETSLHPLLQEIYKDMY
Sequence of Vitamin D3 receptor (Homo sapiens) (P11473 whole entry, looked up): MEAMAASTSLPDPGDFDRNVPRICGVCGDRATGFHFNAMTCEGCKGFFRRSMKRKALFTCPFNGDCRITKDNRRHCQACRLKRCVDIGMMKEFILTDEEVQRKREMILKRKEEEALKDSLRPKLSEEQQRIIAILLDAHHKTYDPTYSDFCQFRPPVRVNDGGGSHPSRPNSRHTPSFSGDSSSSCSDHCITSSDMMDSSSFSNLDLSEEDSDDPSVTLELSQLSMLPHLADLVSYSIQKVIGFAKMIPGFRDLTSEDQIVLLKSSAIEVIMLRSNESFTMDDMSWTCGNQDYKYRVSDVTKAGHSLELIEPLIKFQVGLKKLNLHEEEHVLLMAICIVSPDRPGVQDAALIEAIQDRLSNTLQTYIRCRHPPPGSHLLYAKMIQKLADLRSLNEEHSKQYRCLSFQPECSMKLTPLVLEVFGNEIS

OC(CCN1CCCCC1)(c1ccccc1)c1ccccc1
inactive: outcome [1] | Potency [2] | outcome [3] | outcome [4] | outcome [5] | outcome [6] | outcome [7] | outcome [8] | outcome [9] | outcome [10] | outcome [11] | Potency [12]

CC1=CC[C@H](CC=O)C1(C)C
inactive: outcome [13] | outcome [1] | outcome [14] | outcome [15] | outcome [16] | outcome [17] | outcome [18] | outcome [19] | outcome [4] | outcome [5] | outcome [6] | outcome [8] | outcome [9] | outcome [10] | outcome [11] | Potency [12]

COc1cccc2sc(N)nc12
inactive: outcome [13] | outcome [1] | outcome [14] | outcome [15] | Potency [2] | outcome [16] | outcome [17] | outcome [18] | outcome [19] | outcome [4] | outcome [5] | outcome [8] | outcome [9] | outcome [10] | outcome [11]

CCOC(=O)CCCCCCCCC(=O)OCC
inactive: outcome [1] | Potency [2] | outcome [3] | outcome [17] | outcome [19] | outcome [5] | outcome [7] | outcome [8] | outcome [9] | outcome [10] | outcome [11] | Potency [12]

CCCCCCCCCCCCCCCCI
inactive: outcome [1] | outcome [14] | outcome [15] | Potency [2] | outcome [16] | outcome [3] | outcome [17] | outcome [18] | outcome [19] | outcome [4] | outcome [5] | outcome [6] | outcome [7] | activity, negative = cytotoxicity [8] -0.188% [at 19 µM] | activity change, negative = inhibition [9] 2.8% [at 19 µM] | viability change, negative = cytotoxic [10] -11.4% [at 15.8 µM] | activation [11] -9.43% [at 15.8 µM] | activation [12] 7.13% [at 15.8 µM]

COC(OC)C(C)c1ccccc1 (configuration not stated)
inactive: outcome [13] | outcome [1] | outcome [14] | Potency [2] | outcome [3] | outcome [18] | outcome [4] | outcome [5] | outcome [6] | outcome [7] | outcome [8] | outcome [10] | outcome [11] | Potency [12]

COc1cc2c(Nc3ccc(Br)cc3F)ncnc2cc1OCC1CCN(C)CC1
inactive: outcome [13] | outcome [1] | outcome [14] | outcome [15] | Potency [2] | outcome [16] | outcome [3] | outcome [19] | outcome [5] | outcome [7] | outcome [8] | outcome [9] | outcome [10] | outcome [11] | Potency [12]

CCCC(C)CC (configuration not stated)
inactive: outcome [13] | outcome [1] | outcome [14] | Potency [2] | outcome [3] | outcome [17] | outcome [18] | outcome [19] | outcome [5] | outcome [8] | outcome [10] | outcome [11] | Potency [12]

Cc1cccc(NC(=S)N(C)C)c1
inactive: outcome [1] | outcome [14] | outcome [15] | Potency [2] | outcome [16] | outcome [17] | outcome [18] | outcome [19] | outcome [4] | outcome [5] | outcome [6] | outcome [7] | outcome [8] | outcome [9] | outcome [10] | outcome [11] | Potency [12]

CCOC(=O)CCc1ccccc1
inactive: outcome [1] | outcome [14] | Potency [2] | outcome [16] | outcome [3] | outcome [17] | outcome [18] | outcome [19] | outcome [4] | outcome [5] | outcome [6] | outcome [7] | outcome [8] | outcome [9] | outcome [10] | outcome [11] | Potency [12]

O=C(O)C(=O)Nc1cccc(-c2nn[nH]n2)c1
inactive: outcome [13] | outcome [1] | outcome [14] | outcome [15] | Potency [2] | outcome [16] | outcome [3] | outcome [17] | outcome [18] | outcome [19] | outcome [4] | outcome [5] | outcome [6] | outcome [8] | outcome [9] | outcome [10] | outcome [11] | Potency [12]

CCCCCC1Nc2cc(C(F)(F)F)c(S(N)(=O)=O)cc2S(=O)(=O)N1 (configuration not stated)
inactive: outcome [1] | outcome [14] | Potency [2] | outcome [3] | outcome [17] | outcome [18] | outcome [19] | outcome [5] | outcome [6] | outcome [7] | outcome [8] | outcome [9] | outcome [10] | outcome [11] | Potency [12]

CCOC(=O)OCC/C(SC(=O)OCC)=C(\C)N(C=O)Cc1cnc(C)nc1N
inactive: Potency [2] | outcome [3] | outcome [17] | outcome [18] | outcome [19] | outcome [5] | outcome [6] | outcome [8] | outcome [9] | outcome [10] | outcome [11] | Potency [12]

NCCc1ccn[nH]1
inactive: outcome [1] | outcome [14] | Potency [2] | outcome [3] | outcome [19] | outcome [4] | outcome [5] | outcome [6] | outcome [7] | outcome [8] | outcome [9] | outcome [10] | outcome [11] | Potency [12]

O=C(O)/C=C/c1ccccc1
inactive: outcome [1] | outcome [15] | Potency [2] | outcome [16] | outcome [3] | outcome [17] | outcome [18] | outcome [19] | outcome [4] | outcome [5] | outcome [6] | outcome [7] | outcome [8] | outcome [9] | outcome [10] | outcome [11] | Potency [12]

CC(C)=CC(C)(C)C
inactive: outcome [1] | outcome [15] | Potency [2] | outcome [16] | outcome [3] | outcome [17] | outcome [18] | outcome [19] | outcome [20] | outcome [6] | outcome [7] | outcome [8] | outcome [9] | outcome [10] | outcome [11] | Potency [12]

NC(Cc1c[nH]c2ccccc12)C(=O)O (configuration not stated)
inactive: outcome [13] | outcome [1] | outcome [14] | Potency [2] | outcome [17] | outcome [18] | outcome [19] | outcome [4] | outcome [5] | outcome [6] | outcome [7] | outcome [8] | outcome [9] | outcome [10] | outcome [11] | Potency [12]
